PubChem BioAssay AID1458 (National Center for Advancing Translational Sciences (NCATS), 2008)
The campaign covered roughly 210,000 compounds. About 5,900 (2.8%) were called active. Another 5% or so got no clear call; they are omitted. The sample holds actives, similar compounds and a random draw of the others, so the mix is not that of the screen. Calls follow the shape of the dose curve; as a rule, active = well fitted activation curve with a large enough effect; inconclusive = small, poorly fitted or top-dose-only effect; inactive = no such curve, though single readings can be large or run the other way.

Test: qHTS Assay for Enhancers of SMN2 Splice Variant Expression; also: nearly all actives have a fitted effect of over 55% in size; as to activity change, positive = activation: % of control where 0% means no effect
Details: HEK293 SMN2-luciferase splicing reporter, luminescence, 30-36 h; series mostly up to 46.1 µM; activity change, positive = activation: at the top concentration
Description: NIH Chemical Genomics Center [NCGC] NIH Molecular Libraries Probe Production centers Network [MLPCN] MLPCN Grant: R03 MH084179-01 Assay Submitter (PI): Elliot Androphy NCGC Assay Overview: Spinal muscular atrophy (SMA) is caused by insufficient levels of the survival motor neuron protein SMN. The SMN locus on chromosome 5q13 contains two inverted copies of SMN called SMN1 and SMN2 which are 99% identical at the amino acid level. SMN1 is a fully functional protein and SMN2 skips exon 7 90% of the time. Skipping of exon 7 produces non-functional protein product. 10% of the SMN2 protein includes exon 7 and is fully functional. In the SMA disease state, mutations in the SMN1 locus are the cause of the disease state. Because only 10% of SMN2 is of the fully functional form, it is not sufficient to overcome the deficiency produced by the loss of the SMN1 product. A therapy that either increase the amount of SMN2 product made or to increase the inclusion of exon 7 has been proposed for the treatment of SMA. We have designed an assay to identify small molecules that can increase the amount of functional SMN2 product by appending a luciferase reporter gene after the native SMN2 gene, such that inclusion of exon 7 in the expressed product places the luciferase sequence in frame, thus generating functional luciferase enzyme.
NCGC Assay Protocol Summary: This screen utilizes a luciferase reporter gene assay, combining the promoter and splicing based cassettes in tandem with the major portion of the native SMN2 cDNA, and then transfected into HEK293 cells. Compounds that increase luciferase signal presumably enhance expression of the functional SMN2 splice variant. Passaging media contained DMEM w/ glutamax (+phenol red) 10% FCS, 1x pen/strep, 200 ug/ml hygro, 1x sodium pyruvate. Assay media contained DMEM w/ glutamax (-phenol red) 10% FCS, 1x pen strep, 1x pyruvate Sequence, Parameter, Value, Description (1) Cells, […], 2000 cells/well, 1536 TC treated White solid bottom plate (2) Time, 10-12 hours, 37C 5% CO2 (3) Compound, 23 nl, MLSMR Library (4) Control Compound, 23 nL, Sodium butyrate st 4.5mM (final) conc (5) Time, 30-36 hours, 37C 5% CO2 (6) Reagent, 3 ul, One Glo (TM) from Promega (7) Time, 5-15 minutes, Room temp (8) Detector, Viewlux: luminescent read, 60 second integration, high speed 2x binning Keywords: Spinal muscular atrophy, SMA, SMN2, high throughput screening, MLSMR, MLPCN, NIH Roadmap, qHTS and NCGC
Potency is read from the fitted curve at half-maximal effect.

Activity change, positive = activation, inactive:
Cc1ccc(-n2nc3cc(C)c(NC(=O)c4cccnc4)cc3n2)cc1 -15.4%
S=C(Nc1ccc(Br)cc1Cl)NC1CCN(Cc2ccccc2)CC1 -68.5%
OCCNc1nc2ccccc2[nH]1 -20.5%
CCOCCCNC(=O)c1c(NC(=O)Cc2coc3c(C)c(C)ccc23)sc2c1CCC2 1.11%
CCCSc1ncc(Cl)c(C(=O)Nc2sc3c(c2C(=O)NCCOC)CCCC3)n1 -0.192%
CCOC(=O)c1c(NC(C)=O)c2c3c(sc2n1Cc1c(C)cc(C)cc1C)CCCC3 -5.97%
Cc1c(NC(=O)c2cc(=O)c3ccccc3o2)c(=O)n(-c2ccccc2)n1C -4.74%
Cc1ccc(S(=O)(=O)N(NC2=NS(=O)(=O)c3ccccc32)C(=O)c2ccccc2)cc1 -33.5%
O=C(NCc1ccccc1)c1cc(-c2cccc(Cl)c2)on1 0.862%
Cc1ccc(CN(C(=O)COc2ccc(Cl)cc2C)C2CCS(=O)(=O)C2)o1 (centres undefined) 11.9%
COc1ccc(N2CCN(c3cc(C)nc4nncn34)CC2)cc1 -15.9%
O=C(Nc1cccc(C(=O)N2CCCC2)c1)c1ccccc1 9.99%
COc1cccc2sc(NNC(=O)c3nc4ccccc4s3)nc12 -52.6%
CCn1cc(C(=O)N2CCN(c3cc(C)ccc3C)CC2)c(=O)c2cc(S(=O)(=O)N(C)C3CCCCC3)ccc21 -12.9%
Cc1ccc(Nc2ccccc2N)cc1 11.1%
c1ccc(-c2[nH]ncc2-c2nc3ccccc3[nH]2)cc1 23.7%
Cc1oc(-c2ccccc2F)nc1CN1CCC(C(=O)NCCc2ccc(Cl)cc2)CC1 8.98%
Cc1ccccc1NC(=O)NNC(=O)OC(C)(C)C 20.2%
COc1cc2[nH]c(=O)n(Cc3ccc(C(=O)NCc4ccc(C)cc4)cc3)c(=O)c2cc1OC 12.5%
COc1ccccc1-c1nc(SC)n[nH]1 12.2%
CCOC(=O)c1ccc(NC(=O)c2csc3c2CCCCC3)cc1 -16.6%
CCOC(=O)C1=C(c2ccccc2)Nc2ncnn2C1c1ccc(Cl)cc1 (centres undefined) -4.4%
COc1cccc(C(=O)c2sc3nc(-c4ccccc4)cc(C(F)(F)F)c3c2N)c1 -9.67%
Cc1cc(NC(=O)Nc2ccccc2)n(-c2ccccc2)n1 -28%
CCOC(=O)c1c(N)nn(C(=O)c2ccccc2)c1-c1ccccc1 -1.78%
Cc1nc2nc(SCC(=O)N(Cc3ccccc3)C(C)C)nn2c(C)c1Cc1ccccc1Cl -19.2%
NCCC(=O)c1ccccc1N -8.09%
COC(=O)c1nc2ccccc2s1 -17.7%
COc1ccccc1CNC(=O)c1ccc(SC)cc1OC 2.66%
O=C(Nc1ccc2c(c1)OCO2)c1ccc(N2C(=O)c3ccccc3C2=O)cc1 -0.0472%
O=C(C1CCCN(S(=O)(=O)c2cccc3nonc23)C1)N1CCN(c2ccccc2F)CC1 (centres undefined) -5.02%
Nc1nonc1C(=O)NCCc1ccccc1 -21%
Cc1nn(-c2ccccc2)c2c1C(c1cccc([N+](=O)[O-])c1)N(c1ccccc1)C(=O)N2 (centres undefined) 24.3%
Cc1ccc(C(=O)NCCNC(=O)c2ccccc2)cc1 6.08%
COc1ccc(C(=O)Nc2cccnc2)cc1C(=O)Nc1cccnc1 -8.52%
O=C(CSc1ncc(S(=O)(=O)c2ccc(Br)cc2)c(=O)[nH]1)Nc1ccc2c(c1)OCCO2 -4.42%
COc1ccc(-c2noc(CSc3nc4ccc(C)cc4[nH]3)n2)cc1 -46.7%
COC(=O)c1ccc(CSc2ccc3nnc(-c4ccccc4)n3n2)o1 23.6%
COc1ccc(-c2nc3ccccc3s2)cc1NC(=O)COc1ccccc1C 8.11%
CCOC(=O)C1CCCN(CC(=O)Nc2cc(C)c3c(=O)oc4ccccc4c3n2)C1 (centres undefined) -14.2%
Cc1cccc(NC(=O)Cn2c(C(F)(F)F)nc3ccccc32)c1C -13.6%
O=C(Oc1cccc(NC2=NS(=O)(=O)c3ccccc32)c1)c1ccncc1 -1.12%

Potency, active:
Cn1c(=O)n(C)c2cc(C(=O)Nc3ccc4c(c3)OCO4)ccc21 11.2 µM
Cc1ccc(Cc2nc(-c3cccc(C)c3)no2)cc1 11.2 µM
O=C(CCSc1ccccc1)N1CCN(c2ccccc2F)CC1 11.2 µM
O=C(Nc1ccc(Oc2ccccc2)cc1)c1ccco1 15.8 µM
CCOc1ccc(OCc2cccc(C(=O)N(CC)CC)c2)cc1 5.01 µM
CCCn1c(C)cc(/C=C(\C#N)C(=O)OCC(=O)Nc2cc(OC)c(OC)c(OC)c2)c1C 14.1 µM
C1=C(CCNc2ncnc3c2cnn3-c2ccccc2)CCCC1 12.6 µM
Cc1cnc(NC(=O)C2CCCC2)s1 14.1 µM
C/C(=N\NC(=O)c1nc(C)cc(C)n1)c1ccccc1 11.2 µM
COc1ccccc1-c1cc(C(=O)N2CCCCC2)no1 14.1 µM
Cc1cc(N2CCCC2)n2nc(C)c(-c3ccccc3)c2n1 11.2 µM
CC(=O)c1sc(NC(=O)c2ccc(C)cc2)nc1C 5.62 µM
